From PubChem BioAssay (NCI)
About 83,000 compounds went through this panel and 20% of them were active in at least one assay; those are over-represented in the sample as a whole.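 Note: values are percent growth. 100 is the growth of untreated cells, values between 100 and 0 indicate rising inhibition; between -100 and 0 indicates cell death.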 Active and inactive are the calls of the source.

system: KM12 colon; assay: NCI-60 one-dose screen, 48 h (100 = growth as untreated, 0 = no growth, -100 = all killed); conditions: 10 µM
Experimental: Growth inhibition of the KM12 human tumor cell line is measured as a screen for anti-cancer activity. Cells are grown in 96 well plates and exposed to the test compound for 48 hours. Compounds are tested at a single concentration, which is 10^-5 M for most compounds. The reported endpoint is percent growth (GI% or GIPRCNT), where numbers from 0 - 100% represent growth inhibition, and numbers from -100% - 0 represent cell death. For example, a value of 40 represents 60% growth inhibition. A value of 0 means no net growth occurred over the course of the experiment. A value of -40 indicates 40% of cells at the beginning of the experiment died by the end of the experiment. A value of -100 means all cells are dead at the end of the experiment.
NCI-60 Human Tumor Cell Lines Screen was performed using the standard one-dose NCI protocol, which is described in more detail at https://dtp.cancer.gov/discovery_development/nci-60/default.htm.
Compounds with GIPRCNT values below 10 were considered active. Activity score was based on GIPRCNT using the following formula: […]
Score is 0 for GIPRCNT values of 100 or above, 50 for GIPRCNT values of 0, and 100 for GIPRCNT values of -100.

Compound | growth
O=C(O)c1ccc(S(=O)(=O)O)cc1 | 109% (inactive)
COc1ccccc1C1OC2=Nc3cc(C)c(C)cc3NC2C1=O (stereo not given) | 93% (inactive)
COC(=O)C(C)Oc1ccc(OC#N)cc1 (stereo not given) | 99.8% (inactive)
Cc1ccc(C(=O)N/N=C/c2ccc3c(c2)OCO3)cc1 | 82.1% (inactive)
N#Cc1c(N)sc(=S)c2c1CCCC2 | 110% (inactive)
Nc1ccc(N)c([N+](=O)[O-])c1 | 104% (inactive)
CN(C)c1ccc(C(c2ccc(O)cc2)c2ccc(N(C)C)cc2)cc1 | 89.5% (inactive)
O=C(OCC(O)C1OC(c2ccccc2)OC(COC(=O)c2ccccc2)C1O)c1ccccc1 (stereo not given) | 111% (inactive)
Clc1ccc(-c2n[nH]c3c2Cc2ccccc2-3)cc1Cl | 102% (inactive)
COc1ccc(/C=C/c2cccc[n+]2C)cc1 | 33% (inactive)
CC1CCC(C(=O)O)N1 (stereo not given) | 106% (inactive)
COc1cc2c(cc1OC)[C@H](C(=O)O)[C@@H](c1ccc(OC(C)C)c(OC)c1)N(C)C2=O | 107% (inactive)
CCCCN(CCCC)CCCO | 104% (inactive)
O=[N+]([O-])c1cccc2nsnc12 | 104% (inactive)
COc1ccc2c(c1)CCc1c-2n[nH]c1-c1[nH]nc2c1CCc1cc(OC)ccc1-2 | 47.6% (inactive)
CC1CC(O)C2C3(C)CCCC2(COC3=O)C12CCC1(CCOC1=O)O2 (stereo not given) | 107% (inactive)
O=C(CN1CCNCC1)N1CCOCC1 | 108% (inactive)
CC1SC(N)=NC1=O (stereo not given) | 110% (inactive)
CCN(CC)c1ccc2nc3ccc(=[N+](CC)CC)cc-3oc2c1 | 4.22% (active)
COc1cc(OC)c2ccc(=O)oc2c1 | 98.9% (inactive)

Compound | growth
CCCC(C)OCC(=O)O (stereo not given) | 101% (inactive)
CNC(=O)c1ccccc1CC1(O)c2ccccc2Oc2ccccc21 | 34.5% (inactive)
OCc1cccc2ccccc12 | 107% (inactive)
O=C(NCCNC(=O)c1ccc(Cl)cc1Cl)c1ccc(Cl)cc1Cl | 105% (inactive)
Sc1ccc(Nc2c3ccccc3nc3ccccc23)cc1 | 65.5% (inactive)
CCCC(=O)Nc1ccc2c(c1)CN1C(=O)c3ccccc3C1=N2 | 97.5% (inactive)
Oc1ccc(N=Nc2ccc(Br)cc2)c(O)c1 | 8.35% (active)
Cc1cc2nc(CC(=O)c3cccc([N+](=O)[O-])c3)c(=O)[nH]c2cc1C | 86.6% (inactive)
NNc1ccccc1C(=O)O | 108% (inactive)
CC1=CC(C)(C)NC(=S)N1c1ccc(S(=O)(=O)O)c2cccc(S(=O)(=O)O)c12 | 94.6% (inactive)
CCS(=O)(=O)c1cc(=O)[nH]c(=O)[nH]1 | 107% (inactive)
O=S(=O)(O)CC(O)CN1CCN(CCO)CC1 (stereo not given) | 107% (inactive)
COC(=O)/C=C/C(=O)NC(N)=O | 102% (inactive)
CCOC(=O)C(CCC(C)C)C(=O)OCC | 104% (inactive)
O=[N+]([O-])c1ccc(CO)cc1 | 105% (inactive)
CCOC(=O)C(C#N)Cc1ccccc1 (stereo not given) | 133% (inactive)
COC(=O)c1ccc(NC(=O)CCl)cc1 | 83.6% (inactive)
C=C[Si](OC(C)=O)(OC(C)=O)OC(C)=O | 104% (inactive)
O=[N+]([O-])c1ccccc1S(=O)c1ccccc1[N+](=O)[O-] | 88.1% (inactive)
Oc1ccc2c(c1)OCC1(O)Cc3cc(O)c(O)cc3C21 (stereo not given) | 96.5% (inactive)
